In PubChem BioAssay:
Calls of active or inactive are those of the source.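 How the source made its calls, unless noted: active means compounds whose cell count with miR-34 switched on is under 0.7 times the count with it off; inactive means the rest.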

Tests used:
[1] = sensitizers of A549 cells to miR-34 induction, primary screen, imaging, A549 dox-inducible miR-34, nuclei and caspase counts (AID 1347080); conditions: A549 miR-34 inducible, Hoechst nuclei count, 48 h; further: test concentration not given here
[2] = viability rescue of complex I mutant cybrids, primary screen, cell-based, galactose medium, ATP luminescence (AID 1645843;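 active means z-score of at least 1.8 in each of two replicates, scored against plate mean and spread of sample wells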;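 further: positive z means more ATP and so rescue of galactose-driven cybrid death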); conditions: complex I mutant cybrid cells, 72 h, stronger effect = higher value
[3] = stronger effect = lower value, cell number ratio, induced over uninduced
[4] = measured here: relative caspase fold change +Dox/-Dox
[5] = measured here: total cells with miR-34 induction, stronger effect = lower value
[6] = measured here: total cells without miR-34 induction

For `O=C1NC(C(=O)O)CS1` (stereo not given), the fold change [1, 3] was 0.93 (inactive), the fold change [1, 4] was 1.73 and the cell count [1, 5] was 9590. For the same molecule, the cell count [1, 6] was 10300 and the z-score [2] was 1.05 (inactive).

With `COc1cc(CC(CO)C(CO)Cc2ccc(O)c(OC)c2)ccc1O` (stereo not given) the fold change [1, 3] was 1.4 (inactive), the fold change [1, 4] was 0.831 and the cell count [1, 5] was 8290. For the same molecule, the cell count [1, 6] was 5940 and the z-score [2] was 0.405 (inactive).

For `CC1CC2C3CC(F)C4=CC(=O)C(Cl)=C[C@]4(C)[C@@]3(F)C(O)C[C@]2(C)[C@@]1(O)C(=O)CO` (stereo not given in full), the fold change [1, 3] was 0.952 (inactive), the fold change [1, 4] was 1.63 and the cell count [1, 5] was 6600. For the same molecule, the cell count [1, 6] was 6930 and the z-score [2] was 0.895 (inactive).
